# Experimental data reported in PubChem BioAssay.
# Unmarked numbers belong to inactive results. Activity calls are given as the source filed them.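 Rule for the calls, unless noted: active = mean inhibition over 43.08%, the solvent-only control mean plus 3 SD; inactive = the rest.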
# Assays:
# [1] = target: Nuclear receptor coactivator 3 (Homo sapiens) (UniProt Q9Y6Q9); assay: NCOA3 GAL4-fusion reporter inhibition – cell-based, luminescence, quadruplicate, confirmation (AID 588792); conditions: HEK293 GAL4-SRC3 luciferase reporter, at 3.6 µM, hits give high values;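 note: 0% = DMSO treated cells and 100% = gossypol at 36 µM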
# Chain of Nuclear receptor coactivator 3 (Homo sapiens) (Q9Y6Q9 whole entry, looked up, the tested form may be a part): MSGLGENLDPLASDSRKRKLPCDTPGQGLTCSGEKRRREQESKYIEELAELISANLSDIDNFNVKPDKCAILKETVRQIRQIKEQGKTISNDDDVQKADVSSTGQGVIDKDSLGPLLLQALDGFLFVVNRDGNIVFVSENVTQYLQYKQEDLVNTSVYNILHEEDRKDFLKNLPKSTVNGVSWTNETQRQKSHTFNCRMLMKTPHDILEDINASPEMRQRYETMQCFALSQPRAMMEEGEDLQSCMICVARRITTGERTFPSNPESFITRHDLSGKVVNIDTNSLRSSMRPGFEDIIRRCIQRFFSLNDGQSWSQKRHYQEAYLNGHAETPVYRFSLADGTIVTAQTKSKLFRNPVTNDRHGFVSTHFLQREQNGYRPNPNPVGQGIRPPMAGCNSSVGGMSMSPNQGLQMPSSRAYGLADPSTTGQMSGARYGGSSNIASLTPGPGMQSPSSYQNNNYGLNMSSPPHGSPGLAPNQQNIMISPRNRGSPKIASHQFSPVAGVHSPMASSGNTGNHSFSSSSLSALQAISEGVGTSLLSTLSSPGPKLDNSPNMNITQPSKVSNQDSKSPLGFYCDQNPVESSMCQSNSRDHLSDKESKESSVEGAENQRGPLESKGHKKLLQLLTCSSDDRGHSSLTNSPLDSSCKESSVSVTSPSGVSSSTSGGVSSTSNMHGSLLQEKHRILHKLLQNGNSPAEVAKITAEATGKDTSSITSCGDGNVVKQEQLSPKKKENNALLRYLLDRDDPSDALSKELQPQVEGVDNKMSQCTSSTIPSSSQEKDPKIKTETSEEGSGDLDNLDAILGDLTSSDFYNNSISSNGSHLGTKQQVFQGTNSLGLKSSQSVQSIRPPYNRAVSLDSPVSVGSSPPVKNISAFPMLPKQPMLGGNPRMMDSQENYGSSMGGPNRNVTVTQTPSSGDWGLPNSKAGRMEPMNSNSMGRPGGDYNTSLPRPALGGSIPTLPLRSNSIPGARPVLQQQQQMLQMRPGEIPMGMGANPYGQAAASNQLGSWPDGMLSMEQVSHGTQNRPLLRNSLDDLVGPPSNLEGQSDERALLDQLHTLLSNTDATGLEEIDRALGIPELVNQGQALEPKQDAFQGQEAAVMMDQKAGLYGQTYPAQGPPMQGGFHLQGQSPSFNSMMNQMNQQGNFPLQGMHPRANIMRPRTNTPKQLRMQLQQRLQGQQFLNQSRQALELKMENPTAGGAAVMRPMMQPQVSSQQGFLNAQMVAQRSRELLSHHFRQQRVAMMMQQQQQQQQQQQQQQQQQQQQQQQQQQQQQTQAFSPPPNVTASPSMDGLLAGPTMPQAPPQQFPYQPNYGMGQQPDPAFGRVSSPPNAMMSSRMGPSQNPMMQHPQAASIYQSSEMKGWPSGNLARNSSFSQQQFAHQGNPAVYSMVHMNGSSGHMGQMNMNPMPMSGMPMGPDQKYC
# [2] = system: transactivating tegument protein VP16 (Human herpesvirus 1), Gal4-VP16 luciferase reporter; assay: repression of VP16-driven luciferase reporter – cell-based, luminescence, high throughput, counter-screen for SRC3 inhibitor project (AID 588794; in the data active = inhibition above about 30%); conditions: mammalian cells, at 3.6 µM, hits give high values
# [3] = target: Nuclear receptor coactivator 1 (Homo sapiens) (UniProt Q15788); assay: NCOA1 GAL4-fusion reporter inhibition – cell-based, luminescence, quadruplicate, confirmation (AID 588820;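 active = mean inhibition above 46.68%, the untreated control wells mean plus 3 SD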;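 note: 0% = DMSO wells and 100% = gossypol 36 µM treated wells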); conditions: HEK293 GAL4-SRC1 luciferase reporter, at 3.6 µM, hits give high values
# Chain of Nuclear receptor coactivator 1 (Homo sapiens) (Q15788 whole entry, looked up, the tested form may be a part): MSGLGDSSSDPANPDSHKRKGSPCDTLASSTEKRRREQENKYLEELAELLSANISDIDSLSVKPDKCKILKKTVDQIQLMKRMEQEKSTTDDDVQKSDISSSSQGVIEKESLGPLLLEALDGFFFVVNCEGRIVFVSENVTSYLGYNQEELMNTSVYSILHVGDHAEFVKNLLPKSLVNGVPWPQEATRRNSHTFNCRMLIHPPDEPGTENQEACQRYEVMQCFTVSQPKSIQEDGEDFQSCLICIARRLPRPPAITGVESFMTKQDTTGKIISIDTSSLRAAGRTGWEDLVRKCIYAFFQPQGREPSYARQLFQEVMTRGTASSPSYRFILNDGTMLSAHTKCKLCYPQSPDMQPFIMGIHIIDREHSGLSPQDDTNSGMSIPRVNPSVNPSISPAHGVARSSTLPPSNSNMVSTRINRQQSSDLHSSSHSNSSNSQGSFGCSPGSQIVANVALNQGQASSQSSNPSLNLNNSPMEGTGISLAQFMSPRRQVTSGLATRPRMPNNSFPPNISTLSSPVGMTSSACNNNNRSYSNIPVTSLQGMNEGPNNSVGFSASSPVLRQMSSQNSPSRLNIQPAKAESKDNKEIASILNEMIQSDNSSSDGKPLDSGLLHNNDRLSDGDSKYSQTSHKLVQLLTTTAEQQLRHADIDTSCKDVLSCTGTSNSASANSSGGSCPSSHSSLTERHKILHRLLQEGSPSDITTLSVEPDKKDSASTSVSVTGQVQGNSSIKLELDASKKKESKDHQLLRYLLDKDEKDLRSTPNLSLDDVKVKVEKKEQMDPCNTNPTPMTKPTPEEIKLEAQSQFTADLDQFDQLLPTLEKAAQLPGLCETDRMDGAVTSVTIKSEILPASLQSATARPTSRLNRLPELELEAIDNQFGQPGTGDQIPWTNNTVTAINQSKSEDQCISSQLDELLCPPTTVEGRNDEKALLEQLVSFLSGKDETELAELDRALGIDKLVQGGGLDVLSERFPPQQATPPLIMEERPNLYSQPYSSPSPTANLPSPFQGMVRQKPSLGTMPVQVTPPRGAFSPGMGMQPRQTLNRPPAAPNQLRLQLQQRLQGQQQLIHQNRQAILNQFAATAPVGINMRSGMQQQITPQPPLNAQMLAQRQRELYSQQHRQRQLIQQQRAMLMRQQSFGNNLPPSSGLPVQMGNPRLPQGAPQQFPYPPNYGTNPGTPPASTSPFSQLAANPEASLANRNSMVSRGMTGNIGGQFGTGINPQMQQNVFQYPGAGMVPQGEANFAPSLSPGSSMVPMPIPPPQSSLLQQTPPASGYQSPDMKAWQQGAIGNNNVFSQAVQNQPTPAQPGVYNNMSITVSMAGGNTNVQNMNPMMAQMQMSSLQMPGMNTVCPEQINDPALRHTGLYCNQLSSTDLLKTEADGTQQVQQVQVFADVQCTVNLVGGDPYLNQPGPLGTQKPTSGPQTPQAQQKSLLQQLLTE
# [4] = repression of VP16-driven luciferase reporter – cell-based, luminescence, high throughput, counter-screen for SRC1 inhibitor project (AID 588824; in the data active = inhibition above about 25%); conditions: cell-based VP16 transactivation luciferase luminescence; at 3.6 µM; hits give high values
SMILES,inhibition [1],inhibition [2],inhibition [3] [%],inhibition [4]
c1ccc(-c2noc(-c3ccc4ccccc4c3)n2)nc1,43.7% (active),19.2%,-79.6,23.7%
COC1CC(C)C(OC)c2cc(O)cc(c2O)NC(=O)C(C)=CC=CC(C)C(OC(N)=O)C(C)=CC(C)C1OC (stereo unspecified),72.5% (active),80.2% (active),-2.07,77% (active)
N#CC(c1ccc(Cl)cc1)c1ccc2c(C(F)(F)F)cc(C(F)(F)F)nc2n1 (stereo unspecified),62% (active),85.7% (active),32,83.3% (active)
COc1ccccc1N(C(=O)CCl)c1cn(C(C)=O)c2ccccc12,52.2% (active),27%,27.2,18.7%
